# The list is not random: actives were taken first. Their share in the collection is about 3.2%.
# SSB-PriA inh: inhibitors of Klebsiella pneumoniae PriA binding to SSB C-terminal tail, primary screen, biochemical, AlphaScreen | AlphaScreen SSBct-PriA binding, biotinylated peptide | AID 1272365, 2023 | 430,000 compounds, 0.6% hits | inhibition, % at 33 µM; in the data active = inhibition mostly above about 37%, no sharp cut-off; inactive = mostly below about 20%;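 also: plate controls were negative control peptide for no effect and reference peptide for full effect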
# Rv3671c protease: Rv3671c serine protease inhibitors, primary screen, biochemical, fluorescence polarization, M. tuberculosis H37Rv | P9WHR9 | inhibition, % at 5.96 µM | 320,000 compounds, 0.048% hits | AID 2606, 2010; in the data active = inhibition above about 38%;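 also: extracellular domain of Rv3671c used as enzyme; 0% = enzyme with DMSO and 100% = no enzyme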
# Target sequence (P9WHR9 whole entry, looked up, the tested form may be a part): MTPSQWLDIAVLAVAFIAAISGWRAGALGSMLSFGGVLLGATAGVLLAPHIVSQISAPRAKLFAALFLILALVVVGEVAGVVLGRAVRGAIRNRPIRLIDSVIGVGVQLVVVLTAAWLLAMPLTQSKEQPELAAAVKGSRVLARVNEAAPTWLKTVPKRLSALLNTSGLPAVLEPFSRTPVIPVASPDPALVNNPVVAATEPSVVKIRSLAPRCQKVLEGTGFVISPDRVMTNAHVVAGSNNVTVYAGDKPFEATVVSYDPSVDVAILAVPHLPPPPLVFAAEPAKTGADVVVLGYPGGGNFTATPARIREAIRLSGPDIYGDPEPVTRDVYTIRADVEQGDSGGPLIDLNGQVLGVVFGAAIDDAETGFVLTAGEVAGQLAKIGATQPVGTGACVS
# Mtb UGM inh: M. tuberculosis UGM enzyme inhibitors, primary screen, biochemical, fluorescence polarization, single point; purified UGM, fluorescence polarization probe displacement; 320,000 compounds, 0.06% hits; inhibition, % at 10 µM; in the data active = inhibition above about 10%, passing the limit was not always enough; inconclusive = no clear call, values can overlap the other calls
# GDH-TPI inh: GDH-TPI coupling enzyme inhibitors, primary screen, artefact control for M. tuberculosis FBA inhibitor project, biochemical, absorbance, full deck | 360,000 compounds, 1.2% hits | inhibition, % at 4.8 µM | AID 588335, 2011 | GDH-TPI coupled enzyme counterscreen, NADH absorbance; in the data active = inhibition above about 30%;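 also: 0% = DMSO wells and 100% = wells lacking the enzyme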
# Mtb FBA inh: Mtb FBA enzyme inhibitors, primary screen, biochemical, fluorescence, strain H37Rv; purified M. tuberculosis FBA, fluorescence read-out; Fructose-bisphosphate aldolase (Mycobacterium tuberculosis (strain ATCC 25618 / H37Rv)), …; inhibition, % at 1 µM; 360,000 compounds, 2.3% hits; in the data active = inhibition above about 27%;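 also: 0% = vehicle and 100% = reference inhibitor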
# Mtb bLac sens: beta-lactam sensitization of Mtb H37Rv, H37Rv | M. tuberculosis H37Rv growth with meropenem, percent inhibition | 330,000 compounds, 0.27% hits | inhibition, % at 25 µM; call rule not given here;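 also: growth measured after seven days incubation then overnight dye step; 0% = bacteria only wells and 100% = bacteria with antibiotic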
# Active calls of the source: *; ? = inconclusive; / = no result shown; + = active, no number; ! = not active in a repeat.
SMILES,SSB-PriA inh,Rv3671c protease,Mtb UGM inh,GDH-TPI inh,Mtb FBA inh,Mtb bLac sens
COc1ccc(/C=C2\Oc3cc(OC(=O)N4CCOCC4)ccc3C2=O)c(OC)c1,-0.1,-6.7,3.5,31.0*,-4.2,2.5
COc1ccccc1C(=O)NC(=O)COC(=O)c1nccnc1N,-5.8,1.7,0.0,6.8,144.3*,-8.6
COc1cc(/C=N/NC(=O)C(Cc2c[nH]c3ccccc23)NC(=O)OCc2ccccc2)cc([N+](=O)[O-])c1O (centres undefined),/,12.0,3.7,35.9*,-9.8,3.0
CCOC(=O)c1ccc(Nc2c(OCC)c(=O)c2=O)cc1,-2.7,1.4,-1.0,35.2*,-2.6,10.0
CNc1nc(N)c([N+](=O)[O-])c(NCC2CCCO2)n1 (centres undefined),-14.7,11.2,-1.0,33.7*,-3.0,-7.8
O=C(NCC(c1cccs1)N1CCc2ccccc21)c1ccccc1[N+](=O)[O-] (centres undefined),46.0*,/,/,/,/,/
COC(=O)c1sc(-c2ccccc2)cc1NC(=O)CN1C(=O)c2ccccc2C1=O,-8.0,/,/,/,/,/
COc1cc(OC)cc(C(=O)Nc2ccc(Nc3ccccc3)cc2)c1,44.9*,4.4,0.4,7.6,0.3,7.3
CC(=O)Cc1nsc(NC(=O)c2ccccc2Cl)n1,-9.7,4.3,0.2,0.9,-0.3,3.1
Cc1cc(NS(=O)(=O)Cc2ccccc2)no1,-8.3,2.2,1.4,8.0,3.8,-0.8
CC(=NNC(=O)c1ccoc1C)c1ccccc1,-4.2,/,/,/,/,/
Cc1ccc(C(=O)NC(=S)Nc2sc3c(c2-c2nc4ccccc4s2)CCCC3)cc1,4.0,/,/,/,/,/
COc1cccc(C(=O)NCCCNc2nc3cc(C)cc(C)c3cc2C#N)c1,/,/,/,-1.4,9.2,/
COc1cccc(NC(=O)Nc2c(C)nc3sccn3c2=O)c1,2.0,/,/,/,/,/
COCC(=O)Nc1ccc(-c2cn3cccnc3n2)cc1,-9.8,-5.1,-1.4,24.9,+,-18.9
O=S(=O)(NN=Cc1ccc2c(c1)OCO2)c1ccc(F)cc1,-1.6,/,/,/,/,/
N#Cc1nc(-c2cccc3ccccc23)oc1NCCN1CCOCC1,-15.9,2.8,-0.7,32.9*,121.9*,63.7
CCOc1ccc2oc(C(=O)OCC(=O)NC3CCCCC3)c(C)c2c1,-7.8,-8.3,-1.6,-6.5,21.8,19.1
CCOc1ccc(Cc2onc3c2C(=O)CCC3)cc1OCC,-6.7,1.9,0.2,1.3,+,1.9
O=S(=O)(c1ccccc1F)N1CCC(N2CCC[C@@H]2CO)CC1,-4.0,/,/,/,/,/
O=C(C1CCCO1)N1CCc2ccc(NS(=O)(=O)c3ccc4c(c3)OCCO4)cc21 (centres undefined),1.0,/,/,/,/,/
Cc1ccc(/C(O)=C2/C(=O)C(=O)N(Cc3cccnc3)C2c2ccccn2)cc1 (centres undefined),/,2.2,0.8,38.5*,3.2,-10.6
CC(=O)NNc1nc(-c2ccccc2)c2cc(Cl)ccc2n1,/,/,/,6.7,-0.6,/
COc1ccc(OC)c(-c2cc(C(=O)NCCc3nc(-c4ccco4)cn3C)n(C)n2)c1,35.0*,/,/,/,/,/
Cc1ccc(CNC(=O)c2ccc(NC(=O)C3=CSCCO3)cc2)cc1,-8.7,-10.0,-0.6,1.6,0.8,-4.4
SMILES,SSB-PriA inh,Rv3671c protease,Mtb UGM inh,GDH-TPI inh,Mtb FBA inh,Mtb bLac sens
CC(=O)c1ccccc1OC(=O)c1ccco1,-14.0,9.7,-3.7,5.0,1.6,8.8
Cc1nc(N)sc1C(=O)N/N=C/c1c[nH]c2ccccc12,/,-4.1,0.0,56.5*,-2.1,17.9
O=C(NCC1CCCO1)c1ccc2c(c1)N(Cc1ccccc1)CCS2 (centres undefined),4.6,10.1,-2.9,-7.7,141.4*,4.4
COc1ccc2cc(C(=O)C3CCCN(C(=O)CSc4nnc(C)o4)C3)ccc2c1 (centres undefined),7.6,-12.1,-1.0,17.1,126.1*,-1.6
O=c1cc(/C=C/c2ccccc2)oc2ccccc12,-3.1,-7.0,1.5,31.7*,6.1,93.5
Clc1cccc(Cl)c1/C=C/c1nc2ccccc2[nH]1,-17.4,-3.0,3.1,15.5,138.5*,9.5
Cn1c(=O)[nH]cc(C(=O)NCc2cccnc2)c1=O,-17.0,/,/,/,/,/
Nc1ccc(C=C2C=Cc3ccccc32)cc1,17.7,/,/,20.3,-8.1,/
CCOC(=O)C(N=Nc1cc(C(=O)O)cc(C(=O)O)c1)=C(O)CCl,-1.6,/,/,/,/,/
c1ccc2c(c1)nc(Nc1ccc(N3CCCCC3)cc1)c1nncn12,47.7,-3.5,-0.4,43.9*,2.0,1.9
Cc1noc(CNC(=O)C2CCN(C(=O)c3cc(C)oc3C)CC2)n1,-17.0,/,/,/,/,/
Cc1ccc(NC(=O)CC2=NC(=O)C(CC(=O)Nc3ccccc3F)S2)cc1 (centres undefined),-4.8,-3.8,0.4,32.5*,-3.2,-6.0
COC(=O)c1sc(NC(=O)c2ccc([N+](=O)[O-])o2)c(C#N)c1C,1.9,7.0,4.4,32.5*,-3.6,99.3
CC(OC(=O)c1ccco1)C(=O)NCc1ccc2c(c1)OCO2 (centres undefined),-11.9,-4.1,-0.7,-6.8,1.8,3.6
O=C1C2C3C=CC(C4CC34)C2C(=O)N1/N=C/c1ccc(-c2ccc(Cl)cc2[N+](=O)[O-])o1 (centres undefined),/,2.1,-1.8,36.6*,-1.0,-3.6
CCCN1C(=O)c2ccccc2NC1c1ccc(O)c(OCC)c1 (centres undefined),-4.0,-6.6,0.1,6.0,44.6*,3.7
CC1(C(=O)Nc2ccc3c(c2)OCO3)Cc2c(-c3ccc4c(c3)OCO4)ccnc2O1 (centres undefined),/,/,/,0.0,20.3,/
Cc1cc(C(=O)NCCn2ncc3c(N4CCN(c5ccccc5)CC4)ncnc32)no1,-2.0,/,/,/,/,/
O=C(NCC1CCCO1)c1coc2nc3ccccc3nc12 (centres undefined),1.4,-9.1,1.7,9.2,126.2*,-4.9
O=C(NCCc1ccc(F)cc1)c1cccc2c1C(=O)c1ccc(N3CCC(Cc4ccccc4)CC3)cc1S2(=O)=O,-15.8,-23.0,11.3*,10.2,-4.6,5.5
Clc1ccc2nc(CN3CCCCC3)cn2c1,2.0,5.8,-0.1,6.7,-0.3,3.2
Cc1ccc2ncc(NC(=O)c3ccc(F)cc3)c(=O)n2c1,-3.0,-0.4,0.6,33.0*,-1.0,-3.6
COc1ccccc1Nc1nc(-c2ccccn2)cs1,26.2,/,/,/,/,/
Cc1nnsc1C(=O)Nc1ccccn1,3.0,/,/,/,/,/
O=C(CCc1ccccc1)NC(=S)Nc1ccccc1[N+](=O)[O-],38.8*,-11.9,2.6,-2.2,1.0,?
CCOc1ccc(-c2csc(-n3nc(C)cc3NC(=O)COc3ccccc3F)n2)cc1,-8.0,/,/,/,/,/
CCc1ccc(-c2cc(C(=O)NN=Cc3ccccn3)[nH]n2)cc1,-5.8,/,/,/,/,/
